# Test results taken from PubChem BioAssay AID493162 (ICCB-Longwood Screening Facility, Harvard Medical School, 2011).
# Among all 46,000 compounds or so, about 430 (0.93%) were called active. Rule as the data show it: active = normalized absorbance mostly below about 85% (no sharp cut-off); inactive = mostly above about 86%. Only a selection was taken, and actives are over-represented in it overall.
# Tested on: Vaccinia virus DNA polymerase (E9) processive complex
# Assay: vaccinia E9 polymerase processive synthesis inhibitors, primary screen, biochemical, absorbance (AID 493162)
# Conditions: in vitro processive DNA synthesis, absorbance read-out; stronger effect = lower value; concentration not given here
row,SMILES,normalized absorbance
1,Fc1ccccc1Cn1cnc2ccccc21,100% (inactive)
2,Clc1ccc(-c2ncc3ccccn23)c(Cl)c1,101% (inactive)
3,COc1cccc2c(=O)n(CC(=O)NCc3ccccc3)ccc12,90% (inactive)
4,CS(=O)(=O)c1nc2ccccc2[nH]1,103% (inactive)
5,CCOC(=O)Cc1nc(N)ncc1C(=O)OCC,101% (inactive)
6,COc1cc2c3c(c1OC)C1(C=CC(=O)C=C1)CC3[N+](C)(C)CC2 (configuration not stated),75.6% (inactive)
7,CCCCN1N=C(C)CC1=O,99.9% (inactive)
8,CC(C)N(C(=O)CSc1ncn[nH]1)c1ccccc1,95.7% (inactive)
9,O=C(O)CCc1nc2cc(Cl)ccc2n(Cc2ccccc2)c1=O,98.8% (inactive)
10,O=C(c1ccc(Cl)cc1Cl)n1c(=O)oc2cc(S(=O)(=O)N3CCCCC3)ccc21,101% (inactive)
11,Cc1ccc(/C=C/C(=O)NCC2CCCO2)o1 (configuration not stated),89.2% (inactive)
12,Cc1nc2sc(C(c3ccc(F)cc3)N3CCC(O)CC3)c(O)n2n1 (configuration not stated),101% (inactive)
13,O=c1c(/C=N\O)coc2ccc(F)cc12,79.3% (inactive)
14,CC(=O)N1CC(C)Oc2cc(S(=O)(=O)N(C)Cc3ccccc3)ccc21 (configuration not stated),103% (inactive)
15,Nc1ncnc2c1ncn2CCNCc1ccccc1,103% (inactive)
16,Cc1ccc2cc(CCNC(=O)CCC3CCCC3)c(=O)[nH]c2c1,101% (inactive)
17,Cc1cccc(-n2nc3c(c2NC(=O)/C=C\c2ccco2)CSC3)c1C,85.2% (inactive)
18,CCCCn1c(CCCNC(=O)CC)nc2ccccc21,98.7% (inactive)
19,C=CCn1c(SCC(=O)Nc2nnc(CC)s2)nnc1-c1cccs1,99.4% (inactive)
20,O=C(O)CCc1cccnc1,102% (inactive)
21,O=C(COC(=O)c1ccc2ccccc2n1)Nc1ccc(Cl)c(C(F)(F)F)c1,100% (inactive)
22,O=S(=O)(c1cccc2cccnc12)N1CCN(c2cccc(Cl)c2)CC1,101% (inactive)
23,COc1cccc2c1C(=O)C1C(O)=C3C(=C(O)C1C2=O)C[C@@](O)(C(=O)CO)C[C@@H]3OC1CC(N)C(O)C(C)O1 (some centres not stated),7.8% (active)

row,SMILES,normalized absorbance
1,CC(=O)n1c2ccccc2c2nc(C)sc21,45.9% (active)
2,CCN1C(=O)/C(=C/C=C/c2ccco2)C(=O)NC1=S,64.7% (active)
3,COC(=O)Nc1cn(Cc2ccccn2)c(=O)c2ccccc12,112% (inactive)
4,N#Cc1c(-c2cccs2)nc(SCC(=O)c2ccc(Br)cc2)[nH]c1=O,68.9% (active)
5,Cc1ccc2c(Cl)c(C(=O)N(Cc3cccs3)C3CCS(=O)(=O)C3)sc2c1 (configuration not stated),100% (inactive)
6,S=c1cc(-c2ccccc2)oc(-c2ccccc2)c1,99.9% (inactive)
7,Cc1nc(SCC(=O)c2ccc(Cl)cc2)c(C#N)c(C)c1C,99.7% (inactive)
8,O=C(O)c1ccc(N=Cc2ccc(OC(=O)c3sc4ccccc4c3Cl)cc2)cc1,100% (inactive)
9,O=C1c2ccccc2-c2nn(CC(=O)N3CCOCC3)c3cccc1c23,92.9% (inactive)
10,COc1ccc(C(=O)CSC2=C(C#N)C(c3cccs3)CC(=O)N2)cc1 (configuration not stated),101% (inactive)
11,Cc1cc(C)c(S(=O)(=O)N2CCOCC2)cc1C,105% (inactive)
12,Cc1ccc(N2NC(=O)/C(=C/C=C/c3ccco3)C2=O)cc1C,99.9% (inactive)
13,O=C(O)CSc1ccc(Br)c2cccc(Cl)c12,81.7% (inactive)
14,c1ccc2c(c1)[I+]c1ccccc1-2,15.1% (active)
15,C=CCSc1nc(N)cc(=O)[nH]1,101% (inactive)
16,CCOC(=O)c1cc2ccccc2nc1C,99.8% (inactive)
17,O=C1NC(=Nc2ccc(O)cc2)S/C1=C\c1ccc(Cl)cc1Cl,100% (inactive)
18,O=C(O)CCCC(=O)Nc1ccccn1,98.3% (inactive)
19,Cc1ccc(Nc2c(-c3c[nH]c4ccccc34)nc3c[n+](CC(N)=O)ccn23)cc1,95.2% (inactive)
20,COc1cccc(C2=Nc3ccccc3C2=O)c1,99.2% (inactive)
21,Cn1nnnc1SCC(=O)Nc1nccs1,104% (inactive)
22,Cc1ccccc1Nc1nn2c(=O)c3ccc(C(=O)NCc4ccccc4Cl)cc3nc2s1,96.3% (inactive)
23,CC12CCC3C(CC=C4CC(OC5CCCCO5)CCC43C)C1CCC2=O (configuration not stated),100% (inactive)

row,SMILES,normalized absorbance
1,CCOc1ccc(C(=O)Nc2nc3c(OC)cccc3s2)cc1,106% (inactive)
2,O=c1c2cccc3c2c(nn1CN1CCCCC1)-c1ccccc1-3,76% (active)
3,COc1ccc(-c2cc(-c3ccccc3)nc(SCC(N)=NC#N)c2C#N)cc1,100% (inactive)
4,Cc1cc(C(=O)OCC(=O)N2C(C)CCCC2C)c2ccccc2n1 (configuration not stated),106% (inactive)
5,C=CCN1C(=O)/C(=C/c2ccc3c(c2)n(C)c(=O)n3C)C(=O)NC1=S,100% (inactive)
6,CNC(=O)Nc1ccc(C(=O)NC)cc1,101% (inactive)
7,Cc1cc(S(=O)(=O)N2CCN(Cc3ccccc3)CC2)c(C)cc1Cl,71.9% (inactive)
8,CSC1=NCCN1S(=O)(=O)c1ccc(Br)cc1,110% (inactive)
9,CCN(CC)c1ccc(N=C2C(=C(C#N)C#N)c3ccccc3C2=C(C#N)C#N)cc1,99.9% (inactive)
10,O=c1[nH]c(=S)[nH]cc1S(=O)(=O)c1ccc(F)cc1,99.5% (inactive)
11,CCOC(=O)CSc1nc2ccccc2n1C(=O)Oc1ccccc1,95.5% (inactive)
12,CC(C)NC(=O)Oc1noc2ccc(Cl)cc12,99.1% (inactive)
13,CC[n+]1c(C)n(-c2ccccc2)c2ccc(N)cc21,99.4% (inactive)
14,Cc1c(C(=O)NCCCN2CCCCCC2)oc2ccc3nc(N(C)C)sc3c12,64.3% (active)
15,Cc1cc(C)cc(Oc2coc3c(CN4CCCCCC4)c(O)ccc3c2=O)c1,100% (inactive)
16,Cc1nnc(SCC(=O)O)[nH]c1=O,96.1% (inactive)
17,N#CCCn1c(=S)n(CCC#N)c2ccccc21,106% (inactive)
18,COc1ccccc1NC(=O)c1cccc(N2C(=O)C3CC=CCC3C2=O)c1 (configuration not stated),89.3% (inactive)
19,Clc1ccc2oc(-c3ccccc3)c/c(=N\c3nccs3)c2c1,99.8% (inactive)
20,COc1ccc(-c2nnn(-c3cccc(C(F)(F)F)c3)c2N)cc1OC,112% (inactive)
21,CC(C)(C)c1cc(C(F)(F)F)n2ncnc2n1,99.9% (inactive)
